Reference: PubChem BioAssay AID1159580 (chemical genetic matrix, 2015)
About 2,000 (36%) of roughly 5,500 compounds were called active. Roughly 18% stayed inconclusive and do not appear here. Cut-off read from the data, not from the text of the source: active = normalized growth mostly below about 0.91 (no sharp cut-off); inconclusive = no clear call, values can overlap the other calls; inactive = mostly above about 0.92. Some of the results follow.

Experiment: chemical genetic growth profiling, strain panel (AID 1159580);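 note: tested at 20 µM; growth read once vehicle control cultures reached saturation at 30 °C; 1 = growth at the plate median or of vehicle wells; lower values mean less growth of the strain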
Conditions: S. cerevisiae deletion strains, growth OD

Measured: normalized growth

CCOC(=O)C1C(c2ccc(Br)cc2)C(C(=O)OCC)C(O)(C(F)(F)F)NC1(O)C(F)(F)F (stereo unspecified)
inactive: locus YAR019C, strain CDC15, active compounds read low 0.999 | locus YBL105C, strain PKC1, active compounds read low 0.991 | locus YBR135W, strain CKS1, active compounds read low 1 | locus YBR136W, strain MEC1, active compounds read low 0.988 | locus YBR160W, strain CDC28, active compounds read low 0.999 | locus YDL017W, strain CDC7, active compounds read low 0.996 | locus YDL028C, strain MPS1, active compounds read low 0.999 | locus YDL101C, strain DUN1, active compounds read low 0.99 | locus YDL108W, strain KIN28, active compounds read low 1 | locus YDL132W, strain cdc53, active compounds read low 0.996 | locus YDL214C, strain PRR2, active compounds read low 0.961 | locus YDR052C, strain DBF4, active compounds read low 0.994 | locus YDR054C, strain cdc34, active compounds read low 0.992 | locus YDR226W, strain ADK1, active compounds read low 0.998 | locus YDR477W, strain SNF1, active compounds read low 0.994 | locus YER123W, strain YCK3, active compounds read low 0.917 | locus YER133W, strain GLC7, active compounds read low 0.969 | locus YFL009W, strain cdc4, active compounds read low 0.998 | locus YFL029C, strain CAK1, active compounds read low 0.994 | locus YFR003C, strain YPI1, active compounds read low 0.995 | locus YFR019W, strain FAB1, active compounds read low 0.878 | locus YFR028C, strain CDC14, active compounds read low 0.995 | locus YGR040W, strain KSS1, active compounds read low 0.99 | locus YGR052W, strain FMP48, active compounds read low 1 | locus YGR092W, strain DBF2, active compounds read low 0.993 | locus YHR030C, strain SLT2, active compounds read low 0.941 | locus YHR079C, strain IRE1, active compounds read low 0.981 | locus YHR082C, strain KSP1, active compounds read low 0.961 | locus YHR205W, strain SCH9, active compounds read low 0.91 | locus YIL147C, strain SLN1, active compounds read low 0.999 | locus YJL095W, strain BCK1, active compounds read low 0.97 | locus YJL128C, strain PBS2, active compounds read low 0.967 | locus YJL157C, strain FAR1, active compounds read low 0.975 | locus YJR016C, strain ILV3, active compounds read low 0.997 | locus YJR066W, strain TOR1 (second series), active compounds read low 0.943 | locus YJR066W, strain TOR1, active compounds read low 0.911 | locus YKL048C, strain ELM1, active compounds read low 0.986 | locus YKL067W, strain YNK1, active compounds read low 0.974 | locus YKL101W, strain HSL1, active compounds read low 1 | locus YKL193C, strain SDS22, active compounds read low 0.998 | locus YKL203C, strain TOR2, active compounds read low 1.03 | locus YLR113W, strain HOG1, active compounds read low 0.91 | locus YLR133W, strain CKI1, active compounds read low 0.97 | locus YLR403W, strain SFP1, active compounds read low 0.966 | locus YML070W, strain DAK1, active compounds read low 0.956 | locus YMR001C, strain CDC5, active compounds read low 0.987 | locus YMR205C, strain PFK2 (second series), active compounds read low 0.988 | locus YMR277W, strain FCP1, active compounds read low 0.996 | locus YNL006W, strain LST8, active compounds read low 0.999 | locus YNL020C, strain ARK1, active compounds read low 0.99 | locus YNL161W, strain CBK1, active compounds read low 0.999 | locus YNL183C, strain NPR1, active compounds read low 0.942 | locus YNL207W, strain RIO2, active compounds read low 0.996 | locus YNL222W, strain SSU72, active compounds read low 0.999 | locus YNL307C, strain MCK1 (second series), active compounds read low 0.969 | locus YOL078W, strain AVO1, active compounds read low 1 | locus YOL136C, strain PFK27, active compounds read low 0.947 | locus YOR061W, strain CKA2, active compounds read low 0.995 | locus YOR119C, strain RIO1, active compounds read low 1.01 | locus YOR231W, strain MKK1, active compounds read low 0.984 | locus YOR329C, strain SCD5, active compounds read low 0.995 | locus YPL031C, strain PHO85, active compounds read low 0.999 | locus YPL153C, strain RAD53, active compounds read low 0.989 | locus YPL204W, strain HRR25, active compounds read low 0.985 | locus YPL209C, strain IPL1, active compounds read low 0.996 | locus YPL256C, strain CLN2, active compounds read low 0.9 | locus YPR025C, strain CCL1, active compounds read low 0.997 | locus YPR106W, strain ISR1, active compounds read low 0.99 | locus YPR111W, strain DBF20, active compounds read low 0.99 | strain NNK1, active compounds read low 0.992 | strain TSCII, active compounds read low 0.998
